Measurements taken from PubChem BioAssay (NCI).
This is part of a sample that, as a whole, favours compounds with a hit. Of some 79,000 tested, about 15% had one in any assay. Unmarked numbers belong to inactive results. Activity calls are given as the source filed them. No stated cut-off is given here; in the data, active means growth inhibition above about 70%; inactive means the rest.

Test: NCI Yeast Anticancer Drug Screen. Data for the cln2 rad14 strain (AID 165);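 further: 0% = growth equal to vehicle treated cultures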
Conditions: S. cerevisiae cln2 rad14 strain, at 50.0 µM, hits give high values
Procedure: Growth inhibition of yeast strains with defined genetic alterations is measured as a screen for potential anti-cancer activity. Selected strains with alterations in DNA damage repair or cell cycle control were exposed to compounds and growth inhibition was measured relative to vehicle treated controls. The strain used in this assay is cln2 rad14

| Structure (SMILES) | growth inhibition |
| --- | --- |
| c1ccc2c(c1)SCCCSCCSCCCS2 | 5.05% |
| O=C1NC(=O)C(=NC2C(=O)NC(=O)NC2=O)C(=O)N1 | 1.5% |
| CCOc1c(/C=C\c2cc(/C=C/c3cccc(OC)c3OCC)c([N+](=O)[O-])cc2[N+](=O)[O-])cccc1OC | -36.6% |
| Clc1nc(Sc2ccc(Br)cc2)c(Cl)c(Sc2ccc(Br)cc2)n1 | -0.8% |
| Cc1nnc2c3nccnc3c(Cl)nn12 | 20.3% |
| CCC(C)C(=O)OC1C(=O)OC2CC3C(C)=CC(=O)C(O)C3(C)C3C4(O)OCC23C1C(C)C4O (stereo not given) | 91.3% (active) |
| COc1cc(CN2CCCCC2)cc2cc(C(=O)O)c(=O)oc12 | -1.15% |
| C/C(=N/NC(=O)C1CCCO1)c1ccc(C)cc1 (stereo not given) | -92% |
| CCC(=O)N1CCN(C(=O)CC)CC1 | -12.8% |
| CCCCCCCCCCCCCCCCCC | 6.7% |
| C/C(=N/O)c1ccc(O)cc1O | -8.6% |
| CCc1cc2c(cc1C(=O)/C=C\c1ccco1)C(C)(C)CCC2(C)C | 96.8% (active) |
| COc1ccc(OC)c(/C=C/c2ccccc2)c1 | -24.8% |
| CC1OS(=O)(=O)CS(=O)(=O)OC1C (stereo not given) | -61.4% |
| N=C(N)c1ccc(OCCOc2cccc(N)c2)cc1 | -39% |
| COc1cc2ccccc2oc1=O | 15.2% |
| C#CC(CCC)NCCCC (stereo not given) | 3.05% |
| COc1ccc(/C=C/c2ccc3ccccc3n2)cc1 | -46.1% |
| C=C1C(=O)O[C@H]2[C@H]1[C@@H](OC(=O)C=C(C)C)CC1=C[C@@H](C[C@@]3(C)O[C@@H]23)OC1=O | 9.85% |
| CCC/C=C(/CC)COC(C)=O | -7.25% |

| Structure (SMILES) | growth inhibition |
| --- | --- |
| O=C(Nc1cc(Cl)ccc1Cl)Oc1ccc(Cl)cc1C(=O)c1ccccc1 | -16.8% |
| Cn1c2c(c(=O)n(C)c1=O)C(=Nc1ccccc1)C(=O)N2 | -38.3% |
| CCCCCCCCCCCCCCCC(=O)OCC(COP(=O)(O)OC1CCC2(C)C(=CCC3C2CCC2(C)C(C(C)CCCC(C)C)CCC32)C1)OC(=O)CCCCCCCCCCCCCCC (stereo not given) | -5.5% |
| COC(=O)C1C2OC(C(Br)C2Br)C1C(=O)OC (stereo not given) | -1.95% |
| CO/N=C1\CC(NC(=O)CNC(=O)OC(C)(C)C)c2ccsc21 (stereo not given) | 4.3% |
| O=C(Nc1ccccc1SC(=O)OCc1ccccc1)OCc1ccccc1 | 38.6% |
| O=C(NCCO)[C@H](O)[C@@H](O)[C@H](O)[C@H](O)CO | 16.1% |
| COC(=O)c1ccccc1-n1c(-c2ccc([N+](=O)[O-])cc2)csc1=NC(=O)c1cccc([N+](=O)[O-])c1 | -1.05% |
| N#CC1(C#N)C(c2ccccc2)C=CC12OCCCO2 (stereo not given) | 32% |
| CC1=NN(c2nc(N)nc(CN3CCOCC3)n2)C(C)(C)C1 | 20.6% |
| NC(=O)c1nnc2cc(F)c(F)cc2c1N | 3.8% |
| O=C(c1ccc(O)cc1)C1N=NCC1c1ccccc1 (stereo not given) | -17.8% |
| Nc1cccc([N+](=O)[O-])c1O | 9.75% |
| Cn1c(=O)c2c(-c3ccccc3)cc(-c3ccccc3)nc2n(C)c1=O | -30.7% |
| CCOP(=O)(OCC)c1cc(NC(=O)c2cc(NC(=O)c3cc(NC(=O)Nc4cc(C(=O)Nc5cc(C(=O)Nc6cc(P(=O)(OCC)OCC)c7cccc(P(=O)(OCC)OCC)c7c6)n(C)c5)n(C)c4)cn3C)cn2C)cc2c(P(=O)(OCC)OCC)cccc12 | 19.9% |
| c1cc(-c2nnc(-c3ccncc3)s2)ccn1 | 32.5% |
| CCN1CC(O)c2cc(N=NC(N)=O)c(O)cc21 (stereo not given) | -8.85% |
| COC(=O)N1CCc2c([nH]oc2=O)C1 | -13.4% |
| CCC(Nc1ccccc1)C(=O)O (stereo not given) | -16.9% |
| Cc1nc(=S)[nH][nH]1 | 3.5% |
